Laboratory results reported in PubChem BioAssay AID1159580 (chemical genetic matrix, 2015).
“And” between values parts separate entries of the source, which are not always exact repeats. Identical values can stand only once. Screen size: about 5,500 compounds; about 2,000 (36%) were called active. Another 18% or so got no clear call; they are omitted. Rule as the data show it: active = normalized growth mostly below about 0.91 (no sharp cut-off); inconclusive = no clear call, values can overlap the other calls; inactive = mostly above about 0.92. The list shows a part of the results.

Experiment: chemical genetic growth profiling, strain panel (AID 1159580);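 also: tested at 20 µM; growth read once vehicle control cultures reached saturation at 30 °C; 1 = growth at the plate median or of vehicle wells; lower values mean less growth of the strain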
Details: S. cerevisiae deletion strains, growth OD

Measured: normalized growth

CCCCCCCCCCCCCCCCCCOCC(O)CO (configuration not stated)
inactive: locus YAL013W, strain DEP1, active compounds read low 1.01 | locus YAL021C, strain ccr4, active compounds read low 1.01 | locus YAL026C, strain drs2, active compounds read low 1 | locus YAL030W, strain snc1, active compounds read low 0.991 | locus YBL061C, strain skt5, active compounds read low 0.987 | locus YBR009C, strain hhf1, active compounds read low 0.959 | locus YBR021W, strain FUR4, active compounds read low 1.03 | locus YBR023C, strain chs3, active compounds read low 0.99 | locus YBR171W, strain sec66, active compounds read low 0.999 | locus YBR229C, strain ROT2, active compounds read low 1.01 | locus YBR231C, strain swc5, active compounds read low 0.981 | locus YBR279W, strain paf1, active compounds read low 0.992 | locus YCL011C, strain gbp2, active compounds read low 0.988 | locus YCL016C, strain dcc1, active compounds read low 0.994 | locus YCL029C, strain bik1, active compounds read low 1.01 | locus YCL061C, strain MRC1, active compounds read low 0.996 | locus YCL069W, strain vba3, active compounds read low 0.998 | locus YCR088W, strain abp1, active compounds read low 0.997 | locus YDL005C, strain med2, active compounds read low 0.989 | locus YDL035C, strain GPR1, active compounds read low 1.02 | locus YDL040C, strain nat1, active compounds read low 0.973 | locus YDL074C, strain BRE1, active compounds read low 1.06 | locus YDL101C, strain DUN1, active compounds read low 1.01 | locus YDL185W, strain tfp1, active compounds read low 1.02 | locus YDL192W, strain arf1, active compounds read low 1.01 | locus YDR001C, strain nth1, active compounds read low 0.995 | locus YDR069C, strain doa4, active compounds read low 0.973 | locus YDR101C, strain arx1, active compounds read low 1.04 | locus YDR137W, strain rgp1, active compounds read low 0.987 | locus YDR150W, strain NUM1, active compounds read low 0.998 | locus YDR159W, strain sac3, active compounds read low 0.952 | locus YDR162C, strain NBP2, active compounds read low 0.991 | locus YDR195W, strain ref2 0.951 | locus YDR297W, strain sur2, active compounds read low 0.995 | locus YDR318W, strain mcm21, active compounds read low 0.986 | locus YDR334W, strain swr1, active compounds read low 0.994 | locus YDR335W, strain msn5, active compounds read low 1 | locus YDR388W, active compounds read low 1.01 | locus YDR392W, strain spt3, active compounds read low 0.858 | locus YDR502C, strain sam2, active compounds read low 1.02 | locus YEL003W, strain gim4, active compounds read low 0.998 | locus YEL037C, strain rad23, active compounds read low 1 | locus YEL061C, strain CIN8 (second series), active compounds read low 0.992 | locus YEL061C, strain CIN8, active compounds read low 1.01 | locus YER015W, strain faa2, active compounds read low 0.989 | locus YER016W, strain bim1, active compounds read low 0.994 | locus YER110C, active compounds read low 1.01 | locus YER111C, strain swi4, active compounds read low 0.979 | locus YER155C, strain BEM2 (second series), active compounds read low 0.948 | locus YER155C, strain BEM2, active compounds read low 1.01 | locus YER167W, strain BCK2, active compounds read low 1 | locus YFR010W, strain ubp6, active compounds read low 1.01 | locus YGL078C, strain dbp3, active compounds read low 1.02 | locus YGL086W, strain mad1, active compounds read low 1.05 | locus YGL167C, strain pmr1, active compounds read low 0.986 | locus YGL173C, strain kem1, active compounds read low 0.984 | locus YGL227W, strain vid30, active compounds read low 0.985 | locus YGL240W, strain doc1, active compounds read low 0.966 | locus YGL248W, strain PDE1, active compounds read low 1 | locus YGL253W, strain hxk2, active compounds read low 1 | locus YGR135W, strain pre9, active compounds read low 0.968 | locus YGR252W, strain gcn5, active compounds read low 0.969 | locus YHR013C, strain ard1, active compounds read low 0.938 | locus YHR027C, strain rpn1, active compounds read low 0.998 | locus YHR030C, strain SLT2, active compounds read low 1.01 and 1.02 | locus YHR079C, strain IRE1 (second series), active compounds read low 1 | locus YHR079C, strain IRE1, active compounds read low 0.993 | locus YHR094C, strain hxt1, active compounds read low 1.01 | locus YHR129C, strain ARP1, active compounds read low 1.01 | locus YHR142W, strain chs7, active compounds read low 1.04 | locus YHR200W, strain rpn10, active compounds read low 1.01 | locus YIL066C, strain RNR3, active compounds read low 1.01 | locus YIL073C, strain SPO22, active compounds read low 1.01 | locus YIL125W, strain kgd1, active compounds read low 1.01 | locus YIR030C, strain dcg1, active compounds read low 1 | locus YJL092W, strain hpr5, active compounds read low 0.999 | locus YJL095W, strain BCK1 (second series), active compounds read low 0.998 | locus YJL095W, strain BCK1, active compounds read low 1.02 and 0.984 | locus YJL115W, strain asf1, active compounds read low 0.987 | locus YJL129C, strain trk1, active compounds read low 0.984 | locus YJL134W, strain LCB3, active compounds read low 0.997 | locus YJL154C, strain vps35, active compounds read low 0.992 | locus YJL164C, strain tpk1, active compounds read low 1 | locus YJL166W, strain qcr8, active compounds read low 0.99 | locus YJL168C, strain set2, active compounds read low 0.999 | locus YJL187C, strain SWE1 (second series), active compounds read low 1.03 | locus YJL187C, strain SWE1, active compounds read low 0.996
